PubChem BioAssay (NCI)
“And” between values parts separate entries of the source, which are not always exact repeats. Equal entries are not always repeated. This is part of a sample that, as a whole, favours compounds with a hit. Of some 83,000 tested, about 20% had one in any assay.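 Interpretation: 100, growth as untreated; towards 0, rising growth inhibition; 0, no net growth; 0 to -100, cell death. Compounds scoring below 10 were considered active.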 The source made the active and inactive calls.

Key:
Assay in all cases: NCI-60 one-dose screen, 48 h (100 = growth as untreated, 0 = no growth, -100 = all killed)
Settings in all cases: 10 µM unless noted
[1] = system: NCI-H23 lung
[2] = system: NCI-H226 lung
[3] = system: NCI-H322M lung
[4] = system: HOP-62 NSCLC
[5] = system: NCI-H460 lung
[6] = system: HOP-92 NSCLC
[7] = system: NCI-H522 lung
[8] = system: A549/ATCC NSCLC
[9] = system: 786-0 renal
[10] = system: COLO 205 colon
[11] = system: DU-145 prostate
[12] = system: K-562 leukemia
[13] = system: MALME-3M melanoma
[14] = system: MDA-MB-231 breast
[15] = system: RXF 393 renal
[16] = system: SF-268 CNS
[17] = system: SF-295 CNS
[18] = system: SF-539 CNS
[19] = system: UACC-257 melanoma
[20] = system: M14 melanoma

| Structure (SMILES) | growth [1] | growth [2] | growth [3] | growth [4] | growth [5] | growth [6] | growth [7] | growth [8] | growth [9] | growth [10] | growth [11] | growth [12] | growth [13] | growth [14] | growth [15] | growth [16] | growth [17] | growth [18] | growth [19] | growth [20] |
| --- | --- | --- | --- | --- | --- | --- | --- | --- | --- | --- | --- | --- | --- | --- | --- | --- | --- | --- | --- | --- |
| N#Cc1c(N)nnn1Cc1cc(=O)oc2ccc(O)cc12 | 106% (inactive) | 95.7% (inactive) | 110% (inactive) | 106% (inactive) | 107% (inactive) | 95.7% (inactive) | 89.6% (inactive) | 98.7% (inactive) | 106% (inactive) | 118% (inactive) | 108% (inactive) | 96.1% (inactive) | 108% (inactive) | 112% (inactive) | 98.8% (inactive) | 103% (inactive) | 102% (inactive) | 104% (inactive) | 101% (inactive) | 105% (inactive) |
| COc1cc(CNC(=O)CCCC/C=C/C(C)C)ccc1OCc1cn(-c2ccc([N+](=O)[O-])cc2)nn1 | 83.2% (inactive) | 89.6% (inactive) | 97.9% (inactive) | 80.9% (inactive) | 99.8% (inactive) | 90.3% (inactive) | 78.2% (inactive) | 84.1% (inactive) | 93.7% (inactive) | 118% (inactive) | 105% (inactive) | 74.5% (inactive) | 98.4% (inactive) | 75.3% (inactive) | 99.7% (inactive) | 86.1% (inactive) | 89% (inactive) | 104% (inactive) | 82.6% (inactive) | 89.7% (inactive) |
| COc1ccccc1/C=C/C(=O)/C=C/c1ccccc1OC | -26% (active) and 24.7% (inactive) | -30.6% (active) | 30.6% (inactive) and 38.9% (inactive) | -22.7% (active) and -19.7% (active) | 2.27% (active) and -3.65% (active) | -10.9% (active) and 33.9% (inactive) | -84.5% (active) and -58.5% (active) | -13.8% (active) and -7.39% (active) | -56.9% (active) and -47.8% (active) | -73.7% (active) and -57.9% (active) | -11.9% (active) and -11.3% (active) | 10.9% (inactive) | -33.8% (active) and 2.49% (active) | 17.5% (inactive) and 8.92% (active) | -87.5% (active) and -89.7% (active) | 8.73% (active) and 21.3% (inactive) | 10.4% (inactive) and -31% (active) | 3.38% (active) and -29.1% (active) | -29.2% (active) and 6.89% (active) | 8.11% (active) and -49.7% (active) |
| COc1ccc(/C=C/C(=O)c2cc3c(N)c(C(=O)Nc4ccccc4)sc3nc2C)cc1 | 28.8% (inactive) | 42.7% (inactive) | 35.9% (inactive) | 32.9% (inactive) | -1.05% (active) | 40.6% (inactive) | -17.9% (active) | 16.8% (inactive) | 20.2% (inactive) | -17.4% (active) | 10.9% (inactive) | 14.7% (inactive) | 58.1% (inactive) | 13.3% (inactive) | -19.2% (active) | 22.6% (inactive) | 11.6% (inactive) | -27.3% (active) | 69.5% (inactive) | 6.3% (active) |
| CCN1C(=S)N(CC)C2C1NC(=S)N2/N=C/C=C/c1ccccc1 (stereo not given) | 58.5% (inactive) | 64.5% (inactive) | 51.1% (inactive) | 44.4% (inactive) | 12.4% (inactive) | 62.2% (inactive) | -7.6% (active) | 37.6% (inactive) | 40.9% (inactive) | 33.4% (inactive) | 30.6% (inactive) | 15.5% (inactive) | 28% (inactive) | 52.7% (inactive) | 2.31% (active) | 55.6% (inactive) | 19.6% (inactive) | 11.4% (inactive) | 41.7% (inactive) | 24.8% (inactive) |
| CCOc1nc(-c2ccccc2)cc2c(O)c(C(=O)N/N=C/c3ccc(N(C)C)cc3)[nH]c(=O)c12 | 107% (inactive) | 97.1% (inactive) | 113% (inactive) | 65.2% (inactive) | 106% (inactive) | 99.9% (inactive) | 80.4% (inactive) | 107% (inactive) | 112% (inactive) | 229% (inactive) | 120% (inactive) | 105% (inactive) | 135% (inactive) | 98.8% (inactive) | 123% (inactive) | 104% (inactive) | 111% (inactive) | 99.7% (inactive) | 125% (inactive) | 119% (inactive) |
| COc1c(O)c(O)cc2c3c(oc12)CC(c1ccc2c(c1)OCO2)CC3=O (stereo not given) | 69.4% (inactive) | 80% (inactive) | 73.2% (inactive) | 71.4% (inactive) | 25% (inactive) | 71.7% (inactive) | 54.2% (inactive) | 60.7% (inactive) | 52.1% (inactive) | 119% (inactive) | 68.8% (inactive) | 17.2% (inactive) | 95.7% (inactive) | 70.5% (inactive) | 105% (inactive) | 53.9% (inactive) | 101% (inactive) | 67.6% (inactive) | 55.3% (inactive) | 23.3% (inactive) |
| O=C1/C(=C/c2ccc(F)c(F)c2)CN(C(=O)C(Cl)Cl)C/C1=C\c1ccc(F)c(F)c1 | -81.2% (active) | -17% (active) | -86% (active) | -57.7% (active) | -71.9% (active) | -62.6% (active) | -81.8% (active) | -52.1% (active) | -96% (active) | -85.8% (active) | -98.1% (active) | -19.4% (active) | -80.2% (active) | -73.7% (active) | -93.1% (active) | -39.4% (active) | -96.8% (active) | -98.9% (active) | -74.8% (active) | -90.1% (active) |
| O=[N+]([O-])c1ccc2[nH]c3nccc(NCc4cccc(Cl)c4)c3c2c1 | 82.3% (inactive) | 83.9% (inactive) | 77.8% (inactive) | 10.8% (inactive) | 26.8% (inactive) | 92.5% (inactive) | 50.3% (inactive) | 58.8% (inactive) | 76.4% (inactive) | 68.1% (inactive) | 64.6% (inactive) | 79.4% (inactive) | 46.4% (inactive) | 80.2% (inactive) | 66.4% (inactive) | 46.1% (inactive) | 67.3% (inactive) | 71.1% (inactive) | 85.5% (inactive) | 83.4% (inactive) |
| Cc1ccc(NC(=O)N/C(N)=N/c2nc(=O)c3ccccc3s2)cc1 | 94.1% (inactive) | 91.3% (inactive) | 93.9% (inactive) | 91.7% (inactive) | 88.8% (inactive) | 86.4% (inactive) | 95.3% (inactive) | 103% (inactive) | 98.6% (inactive) | 103% (inactive) | 108% (inactive) | 57% (inactive) | 93.9% (inactive) | 86% (inactive) | 99% (inactive) | 102% (inactive) | 101% (inactive) | 95.5% (inactive) | 103% (inactive) | 92.4% (inactive) |
| COc1cc(Cl)cc(-c2nn(C(=O)NS(=O)(=O)c3ccc(Cl)cc3)cc2-c2ccncc2)c1 | 89.1% (inactive) | 70.7% (inactive) | 96.5% (inactive) | 59.4% (inactive) | 111% (inactive) | 26.6% (inactive) | 74.3% (inactive) | 65.1% (inactive) | 67.9% (inactive) | 72.1% (inactive) | 83.8% (inactive) | 82.2% (inactive) | 78.1% (inactive) | 56.8% (inactive) | 71.2% (inactive) | 67.5% (inactive) | 90.6% (inactive) | 39.6% (inactive) | 113% (inactive) | 72.7% (inactive) |
| CC1=CC(C)(C)NC(=S)N1c1ccc(Cl)cc1 | 101% (inactive) and 99% (inactive) | 99% (inactive) and 103% (inactive) | 98.2% (inactive) | 108% (inactive) and 102% (inactive) | 101% (inactive) and 112% (inactive) | 114% (inactive) | 93.7% (inactive) and 92.4% (inactive) | 98% (inactive) and 104% (inactive) | 99.8% (inactive) and 97.7% (inactive) | 109% (inactive) and 100% (inactive) | 105% (inactive) and 110% (inactive) | 97.7% (inactive) and 92.6% (inactive) | 99.7% (inactive) | 101% (inactive) and 99.3% (inactive) | 104% (inactive) and 121% (inactive) | 101% (inactive) and 100% (inactive) | 101% (inactive) and 111% (inactive) | 98.7% (inactive) and 106% (inactive) | 98.6% (inactive) and 105% (inactive) | 102% (inactive) and 95% (inactive) |
| O=C(/C=C/C12c3ccccc3C(c3ccccc31)C1C(=O)NC(=O)C12)c1ccncc1 (stereo not given) | 23.2% (inactive) | 78.9% (inactive) | 35.6% (inactive) | 4.78% (active) | 24.9% (inactive) | 23.6% (inactive) | 28.5% (inactive) | 86.1% (inactive) | 20.6% (inactive) | 78.2% (inactive) | 13% (inactive) | 6.6% (active) | 37.1% (inactive) | 15% (inactive) | 13.4% (inactive) | 10.2% (inactive) | 28.4% (inactive) | 5.79% (active) | 32.3% (inactive) | 20.3% (inactive) |
